# Values joined by “and” are separate entries in the source; they are usually repeats but may differ in a detail not shown here. Equal entries are not always repeated. Some compounds were tested as several samples or in several runs, with calls that do not always agree. Active and inactive are the calls of the source. How the source made its calls: active means hit-call score of the fitted dose curve at least 0.9, where 1 is the maximum; inactive means score below 0.9.
# Assay: APR_HepG2_CellLoss_24hr: Apredica 24-hour HepG2 Assay for Cell Loss (AID 2282908);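 on AC50: fit in both directions so a hit may be cell loss or gain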
# Conditions: high-content imaging
# Method: APR_HepG2_24hr is a cell-based, multiplexed-readout assay that uses HepG2, a human liver cell line, with measurements taken at 24 hours after chemical dosing in a 384-well plate.APR_HepG2_CellLoss_24hr is one of 10 assay component(s) measured or calculated from the APR_HepG2_24hr assay. It is designed to make measurements of cell number, a form of viability reporter, as detected with fluorescence intensity signals by HCS Fluorescent Imaging technology.Data from the assay component APR_HepG2_CellLoss_24hr was analyzed into 1 assay endpoint. This assay endpoint, APR_HepG2_CellLoss_24hr, was analyzed with bidirectional fitting relative to DMSO as the negative control and baseline of activity. Using a type of viability reporter, measures of all nuclear dna for gain or loss-of-signal activity can be used to understand the viability at the cellular-level. Furthermore, this assay endpoint can be referred to as a secondary readout, because this assay has produced multiple assay endpoints where this one serves a viability function. To generalize the intended target to other relatable targets, this assay endpoint is annotated to the cell cycle intended target family, where the subfamily is proliferation.
# Cells were treated with dimethyl sulfoxide (DMSO) as a solvent control at a final concentration of 0.5% v/v or with compounds in DMSO with a resulting final DMSO concentration of 0.5% v/v. Compound treatment was done at concentrations of 0.39, 0.78, 1.56, 3.12, 6.24, 12.5, 25, 50, 100, and 200 uM in duplicate on each plate. Cells were treated with compounds for 1, 24, or 72 hr. Carbonyl […] m-chloro-phenylhydrazone (CCCP) and taxol were used as positive controls for mitochondrial function and cytoskeletal stability, respectively; DMSO served as the negative control for this experiment. Cells were fixed by the direct addition of 50 uL formaldehyde in Hank's Balanced Salt Solution (HBSS) to a final concentration of 3.7%. After incubation in the fixation medium for 30 min at room temperature (293-298 K), cells were rinsed twice with HBSS and treated with cell permeabilization buffer (16 uL of 0.5% Triton X-100) for 10 min at room temperature (293-298 K) before labeling. For mitochondrial membrane potential and mitochondrial measurements, pre-fixed cells were incubated with 50 uL of MitoTracker Red CMXRos (Invitrogen) at a concentration of 250 nM for 30 min before fixation. In the remaining cases, post-fixed cells were labeled by incubation with a multiplexed mixture of primary antibodies in HBSS for 60 min at room temperature (293-298 K) to detect immunoreactivity of c-Jun (1:500), phospho-histone H3 (1:100), phospho-histone H2A.x (1:200), p53 (1:400), alpha-tubulin (1:200) and Hoechst 33342 (2 ug/mL). Cells were labeled for multiplexed imaging on two separate plates: a) Hoechst 33342, MitoTracker Red, phospho-histone H3, and alpha-tubulin, and b) Hoechst 33342, phospho-histone H2A.x, and c-Jun. A final rinse with HBSS (50 uL) was performed before analysis. The primary and secondary antibodies for the proteins were phospho-histone H3 (rabbit anti-phospho-histone H3 and FITC-donkey anti-rabbit IgG), phospho-histone H2A.x (mouse anti-phospho-histone H2A.x and FITC-donkey anti-mouse IgG), c-Jun (rabbit anti-phospho-c-Jun and Cy3-donkey anti-rabbit IgG), p53 (sheep anti-p53 and Cy5-donkey anti-sheep IgG), alpha-tubulin (mouse anti-alpha-tubulin and Cy5-donkey anti-mouse IgG). These antibodies are available as the CellCiphr HepG2 assay kit (Millipore).Digital images of each well were captured using a Cellomics ArrayScan VTI (Thermo Scientific Cellomics) (0.8 NA objective, 0.63x optical coupler, and XF-93 filter set) at 20x magnification. The images were acquired using the autofocus feature of the ArrayScan instrument, which entails the following steps. First, the camera focuses on channel 1 (Hoechst 33342), where nuclei are identified. Second, a Z offset of 1 um is used for capturing mitochondria (MitoTracker Red). […]
SMILES,outcome,AC50
Cc1cc(C)nc(NC(=O)NS(=O)(=O)c2ccccc2C(=O)OC2COC2)n1,inactive,–
CC[C@H](C)[C@H]1O[C@]2(C=C[C@@H]1C)C[C@@H]1C[C@@H](C/C=C(\C)[C@@H](O[C@H]3C[C@H](OC)[C@@H](O[C@H]4C[C@H](OC)[C@@H](O)[C@H](C)O4)[C@H](C)O3)[C@@H](C)/C=C/C=C3\CO[C@@H]4[C@H](O)C(C)=C[C@@H](C(=O)O1)[C@]34O)O2 (tested in a mixture with another compound),–,12.2 µM (active)
O=C(O)CCCOc1ccc(Cl)cc1Cl,inactive,–
[2H]C1([2H])[n+]2ccccc2-c2cccc[n+]2C1([2H])[2H],inactive,–
CCC(C)Nc1c([N+](=O)[O-])cc(C(C)(C)C)cc1[N+](=O)[O-] (stereo not given),–,45.8 µM (active)
CCOC1Oc2ccc(OS(C)(=O)=O)cc2C1(C)C (stereo not given),inactive,–
CNC(=O)CSP(=S)(OC)OC,inactive,–
COP(=O)(OC)OC=C(Cl)Cl,–,58.9 µM (active)
O=C1c2ccccc2C(=O)N1SC(Cl)(Cl)Cl,inactive,–
Oc1ccc(Cl)cc1Cc1ccccc1,inactive,77.3 µM (active) [middle of 6 runs]
CCN(CC)C(=O)SCc1ccc(Cl)cc1,inactive,–
N#CN,inactive,–
C#CCN1C(=O)COc2cc(F)c(N3C(=O)C4=C(CCCC4)C3=O)cc21,inactive,–
N#Cc1c(Cl)c(Cl)c(Cl)c(C#N)c1Cl,inactive,–
O=S(=O)(O)C(F)(F)C(F)(F)C(F)(F)C(F)(F)C(F)(F)C(F)(F)C(F)(F)C(F)(F)F,–,122 µM (active) [middle of 5 runs]
CCc1ccc(C(=O)NN(C(=O)c2cc(C)cc(C)c2)C(C)(C)C)cc1,inactive,–
CC(C)(C)C(O)C(Oc1ccc(Cl)cc1)n1cncn1 (stereo not given),inactive,–
O=C(O)COc1ccc(Cl)cc1Cl,inactive,–
CN1CSC(=S)N(C)C1,–,16.8 µM (active)
CCOCN(C(=O)CCl)c1c(C)cccc1CC,–,30.5 µM (active)

SMILES,outcome,AC50
CC1(C)C(C=C(Cl)Cl)C1C(=O)OC(C#N)c1ccc(F)c(Oc2ccccc2)c1 (stereo not given),inactive,–
CCCN(CCOc1c(Cl)cc(Cl)cc1Cl)C(=O)n1ccnc1,–,103 µM (active)
Oc1cc(Cl)ccc1Oc1ccc(Cl)cc1Cl,–,90.7 µM (active) and 70.9 µM (active) and 12.8 µM (active)
Cc1[nH]c(=O)n(C(C)(C)C)c(=O)c1Cl,inactive,–
O=C(Nc1ccccc1)Nc1cnns1,inactive,–
CCCN(CCC)c1c([N+](=O)[O-])cc(C(F)(F)F)cc1[N+](=O)[O-],inactive,–
C[C@H]1[C@H](c2ccc(Cl)cc2)SC(=O)N1C(=O)NC1CCCCC1,inactive,–
O=[N+]([O-])c1c(Cl)c(Cl)c(Cl)c(Cl)c1Cl,inactive,–
ClC1C(Cl)C(Cl)C(Cl)C(Cl)C1Cl (stereo not given),inactive,–
O=[N+]([O-])/N=C1\NCCN1Cc1ccc(Cl)nc1,inactive,–
O=C(O)C(F)(F)C(F)(F)C(F)(F)C(F)(F)C(F)(F)C(F)(F)C(F)(F)F,inactive,–
CNC(=O)/C=C(\C)OP(=O)(OC)OC,inactive,–
O=C(NC(=O)c1c(F)cccc1F)Nc1ccc(OC(F)(F)C(F)OC(F)(F)F)c(Cl)c1 (stereo not given),inactive,–
COc1cc(OC)nc(NC(=O)NS(=O)(=O)c2cc(NC=O)ccc2C(=O)N(C)C)n1,inactive,–
CNC(=O)Oc1ccccc1OC(C)C,inactive,–
COP(=S)(OC)Oc1ccc([N+](=O)[O-])cc1,inactive,–
COc1nn(CSP(=S)(OC)OC)c(=O)s1,inactive,–
CCS(=O)(=O)c1cccnc1S(=O)(=O)NC(=O)Nc1nc(OC)cc(OC)n1,inactive,–
CC(C)(C)C(O)/C(=C\c1ccc(Cl)cc1Cl)n1cncn1 (stereo not given),inactive,–

# Reference: PubChem BioAssay (EPA / NIEHS)
